High-throughput results: PubChem, National Center for Advancing Translational Sciences (NCATS)
In the library only some 11% were active in any assay of this set; here they are far more common.
Pf growth 48h: inhibits P. falciparum growth in the first generation, 48 h; P. falciparum luciferase growth in erythrocytes, 48 h; Potency, µM (series often up to 28.7 µM), without a hit: at the highest dose activity change, negative = inhibition, most hits filed as inhibitors; 310,000 tested, 5.9% active; also: % is scaled to controls: 0 for no effect and ±100 for the full control effect
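In quantitative HTS format, infected erythrocytes bearing luciferase-reporter parasites were treated for a single generation at 37 C. Luminescence after adding detection reagent served as the growth measure.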
Pf growth 96h: P. falciparum growth inhibition at 96 hours. Potency, µM (top dose mostly 28.7 µM), inactives show top-dose activity change, negative = inhibition, usual class: inhibitors. P. falciparum luciferase reporter growth, 96 h. 320,000 tested, 6.9% active; also: % is scaled to controls: 0 for no effect and ±100 for the full control effect
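Two-generation exposure (96 h) targets delayed-death phenotype. Reporter parasites carrying integrated firefly luciferase, in red cells at 2% hematocrit and 0.05% parasitemia final, kept at 37 C, 5% CO2; luminescence loss indicates inhibition.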
VACV mCherry inh: vaccinia inhibition (mCherry reporter). 310,000 tested, 0.63% active. Potency, µM (highest dose often 36.5 µM), inactives show at the highest dose activity change, negative = inhibition, actives largely listed as inhibitors. Vaccinia virus mCherry reporter infection, fluorescence; calls by dose curve; tested in A549 cells; also: % is scaled to controls: 0 for no effect and ±100 for the full control effect; nearly all actives have a fitted effect of over 35% in size
HCV inh: inhibitors of hepatitis C virus infection. 340,000 tested, 3.4% active. AID 651820. Potency, µM (series often up to 41.8 µM), without a hit: at the highest dose activity change, negative = inhibition, hits mostly inhibitors. Huh7.5.1 HCVcc-Cre infection, luciferase reporter, 44 h; also: % is scaled to controls: 0 for no effect and ±100 for the full control effect
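Reporter virus HCVcc-Cre (~0.5 moi) infects cells exposed to compound; seeding density 1,000 cells/well with 4 h settling beforehand. Luminescence, 15 sec read, taken 44 h post-infection following a 15 min RT substrate incubation.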
Vaccinia Venus: vaccinia inhibition (Venus reporter); Vaccinia virus Venus reporter expression, fluorescence; Potency, µM (highest dose often 36.5 µM), without a hit: top-dose activity change, negative = inhibition, most hits filed as inhibitors; 330,000 tested, 0.46% active; calls by dose curve; tested in A549 cells; also: % is scaled to controls: 0 for no effect and ±100 for the full control effect; nearly all actives have a fitted effect of over 30% in size
NS1 inh: inhibitors of influenza NS1 protein function; 270,000 tested, 0.4% active; Potency, µM (top dose mostly 46.1 µM), inactives show at the highest dose activity, positive = more growth; calls by dose curve; also: actives are rising curves; nearly all actives have a fitted effect of over 50% in size
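A cell-based growth assay was used: compounds that relieve NS1-induced slow growth of budding yeast raise OD600. Assay medium was yeast nitrogen base with ammonium sulphate and -URA supplement, pH 6.0, with 2% galactose.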
Starred values were filed as active, the others as inactive; i = inactive; ? = inconclusive; . = not tested or not shown; [ ] = remark or other dose. Unless noted, calls follow the shape of the dose curve; as a rule, active = well fitted inhibition curve with a large enough effect; inconclusive = small, poorly fitted or top-dose-only effect, or another doubt; inactive = no such curve, though single readings can be large or run the other way. Potency is read from the fitted curve at half-maximal effect.

SMILES	Pf growth 48h	Pf growth 96h	VACV mCherry inh	HCV inh	Vaccinia Venus	NS1 inh
O=C(COC(=O)c1ccccc1OCc1ccccc1Cl)NC1CC1	3.8%	-1.4%	-14.4%	-11.8%	-5.3%	4.5%
CC(=O)Oc1ccc(C(=O)Nc2cccc(C(=O)c3cccc(NC(=O)c4ccc(OC(C)=O)cc4)c3)c2)cc1	-20.1%	23.6%	-20.6%	?	-23.1%	22.8%
C=C1CCC2C(C)(C)[C@@H](O)CC[C@@]2(C)[C@@H]1COc1ccc2ccc(=O)oc2c1 (some centres not stated)	11.7µM*	5.22µM*	.	?	.	-31.1%
CN(C)c1cc[n+](CCC(=O)Nc2cccc([N+](=O)[O-])c2N)cc1	?	3.29µM*	-6.4%	?	-10.8%	-5.4%
O=C(Nc1ccc(O)cc1)c1cccc(Oc2ccc([N+](=O)[O-])cc2)c1	-3.4%	?	?	11.2µM*	-15.6%	2.3%
CC1CCCCN1S(=O)(=O)c1ccc(C(=O)Nc2nnc(-c3ccccc3Cl)o2)cc1 (configuration not stated)	.	3.9%	?	?	-27.1%	-22.0%
CC(C)(C)c1ccc(CN(Cc2ccccc2)C(c2ccccn2)c2nnnn2C(C)(C)C)cc1 (configuration not stated)	1.65µM*	.	-13.9%	10µM*	-7.3%	14.1%
Cn1c(CN2CCCCC2)nc2cc(NC(=O)c3cccs3)ccc21	10.4µM*	-27.0%	-20.2%	?	-21.0%	2.7%
CNC(=O)c1cc2c(=O)n3cc(C)ccc3nc2n(Cc2ccco2)c1=N	17.9%	?	.	.	.	-1.8%
CCOC(=O)C1CCN(C(=O)CC(C)S(=O)(=O)c2ccc3c(c2)NC(=O)CO3)CC1 (configuration not stated)	-7.6%	?	-1.0%	2.1%	-14.5%	-14.5%
COc1ccc(-c2cc(C(F)(F)F)nc(N3CCN(C)CC3)n2)cc1OC	?	5.22µM*	-11.5%	?	-20.1%	-1.6%
CCOC(=O)c1c(C)[nH]c(C(=O)Nc2ccc(NC(C)=O)cc2)c1C	0.0%	0.0%	.	?	.	.
Cc1ccc(C(=O)O)cc1NC(=S)NC(=O)Cc1ccccc1	-7.2%	45.7%	-14.2%	4.7%	-8.4%	0.4%
CC(=O)Nc1ccc(NC(=O)c2cc([N+](=O)[O-])cc([N+](=O)[O-])c2)cc1	-99.8%	34.0%	-30.0%	-0.8%	-10.1%	25.3%
O=C1N=C(N2CCCCC2)S/C1=C\c1ccccc1F	-0.7%	?	-23.9%	-22.7%	-20.9%	-38.2%
Nn1c(SCC(=O)N2CCCc3ccccc32)nnc1-c1ccc(Cl)cc1	0.0%	11.7µM*	?	1.8%	-16.3%	10.8%
COc1ccc(-c2ccnc(-c3ccc(O)cc3)n2)cc1	19.4%	21.2%	?	?	?	.
CCn1c(SCC(=O)Nc2ccccc2)nc2c1c(=O)n(C)c(=O)n2C	12.2%	11.7µM*	i	-8.7%	-2.3%	4.4%
O=C(CCc1ccccc1)Nc1ccccc1C(=O)NCc1ccco1	?	13.1µM*	.	-13.8%	.	-7.1%
CC(C)Oc1ccc(C(=O)NN2C(=O)NC3(CCCCC3)C2=O)cc1	18.4%	58.1%	-5.3%	0.4%	-10.2%	.
N#CCC(=O)N1CCn2c1nc1ccccc12	-0.8%	15.3%	.	7.7%	-15.2%	-9.0%
CCCCCC(O)(c1ccc(OC)cc1)C(CN1CCOCC1)c1ccccc1 (configuration not stated)	1.65µM*	8.0%	-26.0%	?	-11.4%	-1.9%
Cc1onc(-c2c(F)cccc2Cl)c1C(=O)O/N=C(\N)c1ccc([N+](=O)[O-])o1	8.28µM*	11.7µM*	?	?	?	-9.3%
